Measurements: PubChem BioAssay
Activity calls are given as the source filed them. No rule for the calls is given here.

Assay: Pseudomonas biofilm growth suppression – PAO1 strain, BacTiter-Glo luminescence, LB-PBS, primary screen (AID 1144)
Conditions: P. aeruginosa PAO1 biofilm, 12 h, higher = more signal

SMILES | z-score
CC[C@@H]1C=C(C(=O)O)[C@H](c2ccc(Br)cc2)N1S(=O)(=O)c1ccc(C)cc1 | 0.598 (inactive)
O=C1c2ccccc2[C@](Cc2ccccc2I)(C(=O)NCCN2CCOCC2)[C@H](c2ccc(CO)cc2)N1Cc1ccccc1Cl | 0.825 (inactive)
COC(=O)[C@@]1(Cc2ccc(OC)cc2)[C@H]2c3cc(C(=O)N4CCCC4)n(CCN4CNCC4=O)c3C[C@H]2CN1C(=O)c1ccccc1 | -0.12 (inactive)
COC(=O)[C@@]1(Cc2ccc(OC)cc2)[C@@H]2C(=CC(=O)[C@H]2CC(=O)C(=O)N2CCCC2)CN1C(=O)c1ccccc1 | 0.745 (inactive)
C=CCNC(=O)[C@@H]1[C@H]2C(=O)O[C@H](c3ccccc3)[C@H](c3ccccc3)N2[C@H](c2ccc(O)cc2)[C@@]12C(=O)N(C(=O)OCCOC)c1ccc(C#CCNC(N)=O)cc12 | -0.298 (inactive)
Cc1ccc(S[C@]2(C(=O)NCCCN(C)C)CC(=O)N(Cc3cc(C(F)(F)F)cc(C(F)(F)F)c3)[C@@H]2c2ccc(CO)cc2)cc1 | -0.617 (inactive)
COc1ccc([Si](C)(C)[C@H]2[C@H](CCO)O[C@@]3(C(=O)N(Cc4ccc(N(C=O)c5ccccc5)cc4)c4ccccc43)[C@@H]2C)cc1 | -0.305 (inactive)
[N-]=[N+]=Nc1ccccc1[C@H]1OC(c2ccc(OCCCO)cc2)=N[C@@]1(CCS(=O)(=O)c1ccccc1)C(N)=O | -0.563 (inactive)
NC(=O)NCC#Cc1ccc2c(c1)[C@]1(C(=O)N2)[C@H](c2ccccc2OCCO)N2[C@H](c3ccccc3)[C@H](c3ccccc3)OC(=O)[C@H]2[C@@H]1C(=O)Nc1nc2ccccc2s1 | -1.39 (inactive)
CCCC=C(CCC)[C@@H](NC(=O)c1cccs1)c1ccc(C(F)(F)F)cc1 | -0.407 (inactive)
CN(C)C(=O)[C@]1(Cc2ccccc2N=[N+]=[N-])N=C(c2ccc(OCCCO)cc2)O[C@@H]1c1ccccc1N=[N+]=[N-] | -0.938 (inactive)
COC(=O)[C@@]1(Cc2ccc(OC)cc2)[C@H]2c3cc(C(=O)N(C)C)n(Cc4ccccn4)c3C[C@H]2CN1C(=O)c1ccccc1 | 0.691 (inactive)
COC(=O)[C@@]1(Cc2ccc(F)cc2)[C@H]2c3cc(C(=O)N4CCCC4)n(CCCNc4ncc(C(F)(F)F)cc4Cl)c3C[C@H]2CN1C(=O)c1ccccc1 | -0.0456 (inactive)
O=C(CS)NCCCCCCNC(=O)[C@@H]1C[C@@H]2C(=O)NCC(=O)N2[C@@H]1c1cccc(OCCO)c1 | -0.865 (inactive)
CCOC(=O)C[C@H]1[C@H](OC(=O)c2ccccc2-c2ccccc2)[C@@H](NC(=O)CC(C)C)c2cc(OCCCO)ccc2N1C(=O)Cc1ccc(OC)cc1 | 0.393 (inactive)
COc1ccc([C@H]2OC[C@@H]3C[C@@H](Cc4ccccc4)C(=O)N32)cc1 | 1.01 (inactive)
COc1ccc(CCNC(=O)[C@@]2(C)c3ccccc3C(=O)N(C(C)C)[C@H]2c2ccc(CO)cc2)cc1 | 1.08 (inactive)
C=CCOC(=O)[C@@H]1[C@H]2C(=O)O[C@H](c3ccccc3)[C@H](c3ccccc3)N2[C@H](c2ccc(OCCOC(=O)[C@@H]3C[C@@H]4C(=O)NCC(=O)N4[C@@H]3c3ccc(O)cc3)cc2)[C@@]12C(=O)Nc1ccc(I)cc12 | -0.725 (inactive)
O=C1C[C@@](C(=O)NCCN2CCOCC2)(c2ccc([N+](=O)[O-])cc2)[C@@H](c2ccc(CO)cc2)N1CC12CC3CC(CC(C3)C1)C2 | 0.881 (inactive)
COCCOC(=O)N1C(=O)[C@@]2(c3cc(C#CCC(C(=O)OC)C(=O)OC)ccc31)[C@H](C(=O)Nc1nc3ccccc3s1)[C@H]1C(=O)O[C@H](c3ccccc3)[C@H](c3ccccc3)N1[C@@H]2c1ccccc1OCCO | -1.12 (inactive)
COC(=O)[C@@]1(Cc2ccccc2)[C@H]2c3cc(C(=O)N(C)C)n(Cc4ccsc4Br)c3C[C@H]2CN1C(=O)c1ccccc1 | -0.166 (inactive)
CC1CC/C=C\[C@H]2OC34C=CCN(C(C)(C)C)C(=O)[C@H]3N(CCO)C(=O)[C@@H]4C2C(=O)O1 (some centres undefined) | -0.0996 (inactive)
C=C(CCCC)/C(=C/C[C@@H](OC(C)=O)c1ccc(OCCO)cc1)c1cnc2ccccc2c1 | -1.02 (inactive)
CC(C)C(O)C1C=CC2C(=O)N(c3ccccc3)C(=O)C2N1Nc1ccc([N+](=O)[O-])cc1 (centres undefined) | 0.21 (inactive)
